# According to ChEMBL document CHEMBL1961873, “Compounds: GSK PKIS; Assays: Nanosyn kinase panel” (2012):
# Key:
# [1] = molecular target: Sphingosine kinase 1 (Homo sapiens) (UniProt Q9NYA1); conditions: at 1 µM;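 note: mean SPHK1 inhibition value reported from the GSK PKIS kinase panel screen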
# [2] = molecular target: T1, Sphingosine kinase 2 (Homo sapiens) (UniProt Q9NRA0); conditions: at 0.1 µM
# T1 sequence (whole entry): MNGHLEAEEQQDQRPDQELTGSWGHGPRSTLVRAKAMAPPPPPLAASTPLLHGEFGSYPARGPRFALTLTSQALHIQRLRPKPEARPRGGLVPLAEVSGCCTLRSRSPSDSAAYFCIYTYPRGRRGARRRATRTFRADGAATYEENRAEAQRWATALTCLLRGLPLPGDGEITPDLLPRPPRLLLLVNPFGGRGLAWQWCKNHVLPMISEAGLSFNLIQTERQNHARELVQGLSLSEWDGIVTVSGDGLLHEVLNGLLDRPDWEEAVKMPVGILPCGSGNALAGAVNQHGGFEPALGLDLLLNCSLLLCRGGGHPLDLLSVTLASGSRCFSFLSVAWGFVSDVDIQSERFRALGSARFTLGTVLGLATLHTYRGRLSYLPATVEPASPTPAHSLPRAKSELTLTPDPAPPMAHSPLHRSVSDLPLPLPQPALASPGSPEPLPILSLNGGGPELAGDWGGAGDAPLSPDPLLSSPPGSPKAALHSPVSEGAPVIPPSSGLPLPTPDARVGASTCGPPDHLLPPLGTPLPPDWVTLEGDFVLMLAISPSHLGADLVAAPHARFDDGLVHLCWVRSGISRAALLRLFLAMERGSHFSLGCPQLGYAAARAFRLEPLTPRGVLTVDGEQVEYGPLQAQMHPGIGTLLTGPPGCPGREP
# [3] = molecular target: T1, Sphingosine kinase 2 (Homo sapiens); conditions: at 1 µM
# [4] = molecular target: Casein kinase II subunit alpha (Homo sapiens) (UniProt P68400); conditions: at 0.1 µM
# Chain of Casein kinase II subunit alpha (Homo sapiens) (P68400 whole entry, looked up): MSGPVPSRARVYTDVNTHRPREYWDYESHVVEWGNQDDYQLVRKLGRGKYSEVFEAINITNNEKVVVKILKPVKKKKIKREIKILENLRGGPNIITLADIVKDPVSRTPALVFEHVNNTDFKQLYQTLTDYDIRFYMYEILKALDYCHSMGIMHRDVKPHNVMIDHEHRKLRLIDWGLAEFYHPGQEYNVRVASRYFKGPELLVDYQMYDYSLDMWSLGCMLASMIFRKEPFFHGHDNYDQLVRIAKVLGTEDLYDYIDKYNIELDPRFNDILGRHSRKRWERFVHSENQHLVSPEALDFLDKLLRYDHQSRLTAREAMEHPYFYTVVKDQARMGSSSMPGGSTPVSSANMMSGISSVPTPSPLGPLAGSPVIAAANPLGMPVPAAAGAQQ
# [5] = molecular target: Casein kinase II subunit alpha (Homo sapiens) (UniProt P68400); conditions: at 1 µM
# [6] = molecular target: T2, Inhibitor of nuclear factor kappa-B kinase subunit alpha (Homo sapiens) (UniProt O15111); conditions: at 0.1 µM
# T2 sequence (whole entry): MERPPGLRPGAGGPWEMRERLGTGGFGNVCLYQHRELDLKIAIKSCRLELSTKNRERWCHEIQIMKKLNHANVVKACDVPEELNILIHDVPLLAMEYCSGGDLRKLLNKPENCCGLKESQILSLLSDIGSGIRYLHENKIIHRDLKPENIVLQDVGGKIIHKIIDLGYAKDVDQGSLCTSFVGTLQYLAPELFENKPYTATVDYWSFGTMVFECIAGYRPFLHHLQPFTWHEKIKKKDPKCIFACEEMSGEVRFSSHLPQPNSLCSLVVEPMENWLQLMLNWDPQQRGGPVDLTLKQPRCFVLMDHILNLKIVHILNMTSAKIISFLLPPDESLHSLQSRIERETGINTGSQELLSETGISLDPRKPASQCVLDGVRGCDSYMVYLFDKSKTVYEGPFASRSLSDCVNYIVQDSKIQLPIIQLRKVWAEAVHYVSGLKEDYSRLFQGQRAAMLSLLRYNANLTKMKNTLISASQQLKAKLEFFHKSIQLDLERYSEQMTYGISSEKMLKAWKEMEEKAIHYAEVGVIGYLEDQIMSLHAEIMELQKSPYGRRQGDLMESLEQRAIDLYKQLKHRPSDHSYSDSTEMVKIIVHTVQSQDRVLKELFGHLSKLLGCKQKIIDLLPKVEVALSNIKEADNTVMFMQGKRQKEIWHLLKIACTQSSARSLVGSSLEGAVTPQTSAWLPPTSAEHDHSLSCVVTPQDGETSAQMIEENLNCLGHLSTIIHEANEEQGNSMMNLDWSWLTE
# [7] = molecular target: T2, Inhibitor of nuclear factor kappa-B kinase subunit alpha (Homo sapiens); conditions: at 1 µM
# [8] = molecular target: T3, Inhibitor of nuclear factor kappa-B kinase subunit beta (Homo sapiens) (UniProt O14920); conditions: at 0.1 µM
# T3 sequence (whole entry): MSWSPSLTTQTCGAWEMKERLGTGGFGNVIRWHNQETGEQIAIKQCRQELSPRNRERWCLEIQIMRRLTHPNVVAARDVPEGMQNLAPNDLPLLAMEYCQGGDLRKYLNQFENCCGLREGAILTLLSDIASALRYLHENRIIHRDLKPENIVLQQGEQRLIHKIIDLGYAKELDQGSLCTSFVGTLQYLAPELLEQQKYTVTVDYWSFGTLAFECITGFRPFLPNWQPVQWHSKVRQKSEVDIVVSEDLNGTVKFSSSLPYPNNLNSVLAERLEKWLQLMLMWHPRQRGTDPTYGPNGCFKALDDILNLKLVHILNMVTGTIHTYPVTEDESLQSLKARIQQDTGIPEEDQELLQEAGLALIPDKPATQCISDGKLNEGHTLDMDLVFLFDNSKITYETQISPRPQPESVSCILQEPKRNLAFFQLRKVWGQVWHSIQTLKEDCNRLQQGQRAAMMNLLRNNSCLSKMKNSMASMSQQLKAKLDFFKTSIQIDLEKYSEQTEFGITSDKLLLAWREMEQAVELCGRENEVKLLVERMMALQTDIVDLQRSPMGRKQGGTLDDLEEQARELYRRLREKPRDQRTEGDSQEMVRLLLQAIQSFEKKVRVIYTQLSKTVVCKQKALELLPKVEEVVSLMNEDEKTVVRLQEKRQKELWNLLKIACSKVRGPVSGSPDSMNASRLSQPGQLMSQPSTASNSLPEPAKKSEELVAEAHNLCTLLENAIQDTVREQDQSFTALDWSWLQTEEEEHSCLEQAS
# [9] = molecular target: T3, Inhibitor of nuclear factor kappa-B kinase subunit beta (Homo sapiens); conditions: at 1 µM
# [10] = molecular target: T4, Inhibitor of nuclear factor kappa-B kinase subunit epsilon (Homo sapiens) (UniProt Q14164); conditions: at 0.1 µM
# T4 sequence (whole entry): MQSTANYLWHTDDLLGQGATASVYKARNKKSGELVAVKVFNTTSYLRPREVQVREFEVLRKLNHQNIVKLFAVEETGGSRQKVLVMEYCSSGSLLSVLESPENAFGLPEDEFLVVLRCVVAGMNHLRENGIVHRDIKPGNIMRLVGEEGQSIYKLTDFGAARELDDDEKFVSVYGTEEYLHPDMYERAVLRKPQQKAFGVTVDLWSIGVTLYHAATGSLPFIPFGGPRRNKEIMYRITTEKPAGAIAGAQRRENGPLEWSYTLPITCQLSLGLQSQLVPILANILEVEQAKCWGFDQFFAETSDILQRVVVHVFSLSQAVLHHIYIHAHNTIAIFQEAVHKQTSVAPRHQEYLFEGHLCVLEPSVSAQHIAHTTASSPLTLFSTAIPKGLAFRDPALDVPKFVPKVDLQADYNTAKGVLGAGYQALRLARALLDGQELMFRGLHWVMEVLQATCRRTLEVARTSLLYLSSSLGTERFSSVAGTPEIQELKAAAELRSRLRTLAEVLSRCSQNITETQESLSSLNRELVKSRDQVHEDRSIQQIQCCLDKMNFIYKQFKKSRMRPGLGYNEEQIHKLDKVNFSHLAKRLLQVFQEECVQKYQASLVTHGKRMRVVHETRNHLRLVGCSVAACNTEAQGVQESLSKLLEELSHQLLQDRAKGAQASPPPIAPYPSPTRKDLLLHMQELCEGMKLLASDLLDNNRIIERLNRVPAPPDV
# [11] = molecular target: T4, Inhibitor of nuclear factor kappa-B kinase subunit epsilon (Homo sapiens); conditions: at 1 µM
# [12] = molecular target: T5, Serine/threonine-protein kinase Nek1 (Homo sapiens) (UniProt Q96PY6); conditions: at 0.1 µM
# T5 sequence (whole entry): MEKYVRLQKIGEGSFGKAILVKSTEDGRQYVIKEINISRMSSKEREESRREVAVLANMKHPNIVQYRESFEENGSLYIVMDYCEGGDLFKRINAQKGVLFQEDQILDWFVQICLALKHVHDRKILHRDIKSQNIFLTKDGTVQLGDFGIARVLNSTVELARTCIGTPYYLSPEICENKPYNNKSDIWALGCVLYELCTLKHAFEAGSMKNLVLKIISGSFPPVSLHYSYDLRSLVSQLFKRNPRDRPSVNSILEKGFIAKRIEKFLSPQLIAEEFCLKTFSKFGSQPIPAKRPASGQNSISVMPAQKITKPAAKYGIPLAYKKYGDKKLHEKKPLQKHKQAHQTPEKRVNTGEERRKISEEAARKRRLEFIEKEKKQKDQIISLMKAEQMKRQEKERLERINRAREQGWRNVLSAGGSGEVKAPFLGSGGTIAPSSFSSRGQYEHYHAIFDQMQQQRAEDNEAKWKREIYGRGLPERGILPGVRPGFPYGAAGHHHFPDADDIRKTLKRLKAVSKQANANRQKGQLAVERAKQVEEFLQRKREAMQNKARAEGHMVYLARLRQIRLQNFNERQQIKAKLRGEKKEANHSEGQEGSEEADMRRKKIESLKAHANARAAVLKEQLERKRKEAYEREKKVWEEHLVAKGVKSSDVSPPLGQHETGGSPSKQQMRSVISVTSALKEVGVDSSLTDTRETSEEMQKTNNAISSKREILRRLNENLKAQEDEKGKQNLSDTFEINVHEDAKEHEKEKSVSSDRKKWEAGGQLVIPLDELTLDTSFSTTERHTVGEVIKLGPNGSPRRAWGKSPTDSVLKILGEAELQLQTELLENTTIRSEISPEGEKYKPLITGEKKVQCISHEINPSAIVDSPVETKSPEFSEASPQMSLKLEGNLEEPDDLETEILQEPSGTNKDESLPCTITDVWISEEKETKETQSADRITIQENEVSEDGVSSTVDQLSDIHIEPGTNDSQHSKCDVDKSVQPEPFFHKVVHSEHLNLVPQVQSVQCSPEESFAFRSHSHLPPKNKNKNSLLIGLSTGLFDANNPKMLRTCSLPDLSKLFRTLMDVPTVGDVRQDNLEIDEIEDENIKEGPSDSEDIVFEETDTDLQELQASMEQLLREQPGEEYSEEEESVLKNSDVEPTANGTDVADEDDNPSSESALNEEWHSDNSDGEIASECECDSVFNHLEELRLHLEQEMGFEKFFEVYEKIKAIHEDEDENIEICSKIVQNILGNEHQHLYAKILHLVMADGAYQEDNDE
# [13] = molecular target: T5, Serine/threonine-protein kinase Nek1 (Homo sapiens); conditions: at 1 µM
# [14] = molecular target: T6, Serine/threonine-protein kinase Nek2 (Homo sapiens) (UniProt P51955); conditions: at 0.1 µM
# T6 sequence (whole entry): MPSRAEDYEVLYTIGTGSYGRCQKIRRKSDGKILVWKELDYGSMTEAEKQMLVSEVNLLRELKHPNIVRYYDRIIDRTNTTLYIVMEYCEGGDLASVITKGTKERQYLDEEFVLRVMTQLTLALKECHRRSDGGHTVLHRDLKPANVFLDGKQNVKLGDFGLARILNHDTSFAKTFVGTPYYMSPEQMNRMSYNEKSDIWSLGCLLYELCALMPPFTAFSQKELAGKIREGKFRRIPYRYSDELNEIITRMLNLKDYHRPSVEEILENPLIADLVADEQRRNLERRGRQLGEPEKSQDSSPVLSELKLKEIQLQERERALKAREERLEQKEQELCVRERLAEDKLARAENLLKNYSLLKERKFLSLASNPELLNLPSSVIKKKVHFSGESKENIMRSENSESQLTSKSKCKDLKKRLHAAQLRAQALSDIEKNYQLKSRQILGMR
# [15] = molecular target: T6, Serine/threonine-protein kinase Nek2 (Homo sapiens); conditions: at 1 µM
# [16] = molecular target: Serine/threonine-protein kinase Nek6 (Homo sapiens) (UniProt Q9HC98); conditions: at 0.1 µM
# Chain of Serine/threonine-protein kinase Nek6 (Homo sapiens) (Q9HC98 whole entry): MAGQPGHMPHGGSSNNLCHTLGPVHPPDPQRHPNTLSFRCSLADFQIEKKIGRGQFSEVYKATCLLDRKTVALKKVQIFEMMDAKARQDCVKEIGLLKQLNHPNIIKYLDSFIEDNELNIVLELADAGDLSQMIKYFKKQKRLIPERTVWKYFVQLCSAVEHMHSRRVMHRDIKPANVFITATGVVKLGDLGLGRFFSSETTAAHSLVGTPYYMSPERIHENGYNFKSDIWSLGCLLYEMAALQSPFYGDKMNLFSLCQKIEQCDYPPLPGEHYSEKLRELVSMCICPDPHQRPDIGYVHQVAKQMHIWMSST
# [17] = molecular target: Serine/threonine-protein kinase Nek6 (Homo sapiens) (UniProt Q9HC98); conditions: at 1 µM
# [18] = molecular target: Serine/threonine-protein kinase Nek7 (Homo sapiens) (UniProt Q8TDX7); conditions: at 0.1 µM
# Chain of Serine/threonine-protein kinase Nek7 (Homo sapiens) (Q8TDX7 whole entry, looked up): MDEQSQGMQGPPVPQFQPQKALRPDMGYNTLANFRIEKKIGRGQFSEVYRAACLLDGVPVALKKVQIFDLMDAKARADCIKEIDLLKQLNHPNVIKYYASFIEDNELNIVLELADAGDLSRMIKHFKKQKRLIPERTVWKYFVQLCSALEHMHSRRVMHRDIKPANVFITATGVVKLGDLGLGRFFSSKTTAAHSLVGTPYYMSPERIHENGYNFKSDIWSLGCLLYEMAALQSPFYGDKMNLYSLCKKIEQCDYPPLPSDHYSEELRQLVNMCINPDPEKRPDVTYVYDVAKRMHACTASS
# [19] = molecular target: Serine/threonine-protein kinase Nek7 (Homo sapiens) (UniProt Q8TDX7); conditions: at 1 µM
# [20] = molecular target: T7, Serine/threonine-protein kinase Nek9 (Homo sapiens) (UniProt Q8TD19); conditions: at 0.1 µM;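 note: reported value is the mean percent inhibition of NEK9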
# T7 sequence (whole entry): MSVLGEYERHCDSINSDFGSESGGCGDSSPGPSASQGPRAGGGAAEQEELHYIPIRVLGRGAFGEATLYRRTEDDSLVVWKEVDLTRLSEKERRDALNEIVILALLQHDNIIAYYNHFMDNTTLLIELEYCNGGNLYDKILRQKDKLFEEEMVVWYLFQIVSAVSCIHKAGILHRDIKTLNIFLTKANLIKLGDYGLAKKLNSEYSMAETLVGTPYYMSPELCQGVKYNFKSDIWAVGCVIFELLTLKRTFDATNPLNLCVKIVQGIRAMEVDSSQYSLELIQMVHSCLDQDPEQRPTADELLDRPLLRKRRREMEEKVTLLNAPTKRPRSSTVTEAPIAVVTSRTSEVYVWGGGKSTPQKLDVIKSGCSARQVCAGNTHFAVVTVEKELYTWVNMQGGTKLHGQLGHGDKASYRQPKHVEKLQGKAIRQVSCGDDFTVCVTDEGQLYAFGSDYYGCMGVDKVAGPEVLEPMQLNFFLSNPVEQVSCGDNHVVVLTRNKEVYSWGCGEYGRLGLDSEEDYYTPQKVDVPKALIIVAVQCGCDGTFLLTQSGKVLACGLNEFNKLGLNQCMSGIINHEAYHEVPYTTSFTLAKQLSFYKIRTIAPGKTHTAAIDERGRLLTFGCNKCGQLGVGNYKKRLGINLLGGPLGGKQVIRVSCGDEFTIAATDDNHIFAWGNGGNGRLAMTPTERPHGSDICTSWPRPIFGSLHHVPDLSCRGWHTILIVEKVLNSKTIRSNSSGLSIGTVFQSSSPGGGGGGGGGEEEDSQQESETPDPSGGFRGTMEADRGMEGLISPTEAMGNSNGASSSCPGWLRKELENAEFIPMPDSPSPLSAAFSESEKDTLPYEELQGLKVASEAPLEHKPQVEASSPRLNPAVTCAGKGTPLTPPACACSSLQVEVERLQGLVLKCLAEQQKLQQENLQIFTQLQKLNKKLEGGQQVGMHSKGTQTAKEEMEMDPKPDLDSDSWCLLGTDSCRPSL
# Chain of Sphingosine kinase 1 (Homo sapiens) (Q9NYA1 whole entry): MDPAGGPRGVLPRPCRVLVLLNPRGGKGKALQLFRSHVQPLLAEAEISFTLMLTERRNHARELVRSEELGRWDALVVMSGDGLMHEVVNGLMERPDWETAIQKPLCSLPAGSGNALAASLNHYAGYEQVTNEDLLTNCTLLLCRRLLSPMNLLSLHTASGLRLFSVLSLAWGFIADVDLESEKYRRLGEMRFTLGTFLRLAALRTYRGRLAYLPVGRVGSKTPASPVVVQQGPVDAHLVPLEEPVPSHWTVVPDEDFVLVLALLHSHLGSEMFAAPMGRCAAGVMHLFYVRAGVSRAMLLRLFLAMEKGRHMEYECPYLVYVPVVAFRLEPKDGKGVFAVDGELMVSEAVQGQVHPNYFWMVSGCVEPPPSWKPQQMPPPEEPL
structure (smiles),measurement,setting,value
COc1cc(Nc2ncc(-c3ccccc3)o2)cc(OC)c1OC,inhibition,[1],0.49%
same,inhibition,[2],1.41%
same,inhibition,[3],-0.15%
same,inhibition,[4],0.33%
same,inhibition,[5],4.02%
same,inhibition,[6],2.97%
same,inhibition,[7],4.62%
same,inhibition,[8],0.7%
same,inhibition,[9],4.06%
same,inhibition,[10],0.76%
same,inhibition,[11],1.15%
same,inhibition,[12],-1.04%
same,inhibition,[13],1.71%
same,inhibition,[14],-1.53%
same,inhibition,[15],-0.62%
same,inhibition,[16],-1.01%
same,inhibition,[17],-3.53%
same,inhibition,[18],-3.32%
same,inhibition,[19],3.67%
same,inhibition,[20],5.06%
